Compound activity as filed in PubChem.
3T3 cytotox: kills NIH 3T3 cells | NIH 3T3 viability, CellTiter-Glo ATP luminescence, 48-72 h | Potency, µM (top dose mostly 96.7 µM), most hits filed as inhibitors | 4.3% of 94,000 active | AID 1345082; also: nearly all actives have a fitted effect of over 55% in size
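NIH 3T3 cells at 400 cells/well received 23 nL of compound by pintool and were incubated 48 or 72 h at 37 °C. Viability was read as ATP-coupled CellTiter-Glo luminescence.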
HEK293 tox: HEK 293 cell cytotoxicity; Potency, µM (series often up to 115 µM), most hits filed as inhibitors; 6.6% of 94,000 active; AID 1345083; HEK 293 viability, ATP luminescence (CellTiter-Glo), 48-72 h; also: nearly all actives have a fitted effect of over 60% in size
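Luminescence from cellular ATP, measured with CellTiter-Glo, indicates HEK 293 viability. Cells plated at 250 cells/well are treated with compound for 48 or 72 hr at 37 degree Celsius before reagent addition.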
FLuc inh-1: blocks purified firefly luciferase enzyme activity; P08659; purified P. pyralis luciferase, luminescence, biochemical; Potency, µM (titrated, usually from 115 µM), actives largely listed as inhibitors; 2.5% of 76,000 active; also: nearly all actives have a fitted effect of over 65% in size
Target sequence (P08659 whole entry, looked up): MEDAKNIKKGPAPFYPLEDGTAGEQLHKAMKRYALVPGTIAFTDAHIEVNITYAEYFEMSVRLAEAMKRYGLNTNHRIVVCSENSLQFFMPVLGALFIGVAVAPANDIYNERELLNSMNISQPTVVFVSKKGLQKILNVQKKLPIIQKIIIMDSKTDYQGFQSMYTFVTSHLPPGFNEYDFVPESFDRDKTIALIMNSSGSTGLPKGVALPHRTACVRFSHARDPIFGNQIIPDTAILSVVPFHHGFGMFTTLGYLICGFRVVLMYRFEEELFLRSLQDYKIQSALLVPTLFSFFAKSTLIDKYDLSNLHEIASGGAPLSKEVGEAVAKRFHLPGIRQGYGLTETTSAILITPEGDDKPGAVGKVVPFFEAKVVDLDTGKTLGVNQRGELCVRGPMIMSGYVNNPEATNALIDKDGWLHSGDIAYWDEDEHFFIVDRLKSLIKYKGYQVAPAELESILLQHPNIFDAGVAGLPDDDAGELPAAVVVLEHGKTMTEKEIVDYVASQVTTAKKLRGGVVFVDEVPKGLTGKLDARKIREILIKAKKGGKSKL
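Luminescence read by CCD imaging after purified firefly luciferase (10nM final) was added to substrate buffer holding 10uM D-luciferin and 10uM ATP, pH 7.5, pre-dosed with compound.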
NPR1 antag: antagonists of human natriuretic peptide receptor Npr1. P16066. HEK293 hNpr1 GloSensor cGMP, ANP-stimulated luminescence. Potency, µM (series often up to 46.3 µM), most hits filed as inhibitors. 1.6% of 76,000 active. AID 1347048; calls by dose curve; also: nearly all actives have a fitted effect of over 60% in size
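Compound pre-incubated 30 min at room temperature on GloSensor-loaded HEK293 cells stably carrying hNpr1 and the pGS-40F cGMP biosensor. Stimulation uses hNppA at 0.1 nM final; luminescence is taken at baseline and 20 min post-agonist.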
FLuc SDR -ATP: stabilizes firefly luciferase without ATP. shares compounds with FLuc inh-1. Purified FLuc-C-HiBiT, Nano-Glo HiBiT luminescence, no ATP. Potency, µM (series often up to 32.7 µM), most hits filed as activators. 7.8% of 1,300 active. AID 1963318; also: nearly all actives have a fitted effect of over 55% in size
FLuc SDR ATP: firefly luciferase binding stabilization, ATP added; shares compounds with FLuc inh-1; purified FLuc-C-HiBiT + ATP, HiBiT complementation luminescence; Potency, µM (doses to about 32.7 µM), actives largely listed as activators; 8.7% of 1,300 active; AID 1963319;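 also: signal reports ligand binding via conformational change of the enzyme rather than luciferase catalysis; nearly all actives have a fitted effect of over 55% in size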
FLuc inh-2: inhibitors of firefly luciferase enzymatic activity. purified FLuc-C-HiBiT enzyme, luciferin luminescence. Potency, µM (titrated, usually from 32.7 µM), hits mostly inhibitors. 42% of 1,300 active. shares compounds with FLuc inh-1. AID 1963320; also: nearly all actives have a fitted effect of over 70% in size
Numbers stand for hits. Shown are actives, neighbours in structure and some others; about 11% of the full set was active somewhere. Unless noted, calls follow the shape of the dose curve; as a rule, active = well fitted curve in the direction sought with a large enough effect; inconclusive = small, poorly fitted or top-dose-only effect, or another doubt; inactive = no such curve, though single readings can be large; an effect the other way counts as inactive or inconclusive.

Screening O=C(C1CC1)N1CCCN(Cc2ccc3c(c2)OCO3)c2ccccc21 returned 3T3 cytotox inconclusive, HEK293 tox inconclusive, FLuc inh-1 inactive and NPR1 antag inactive.
`O=C1CC(c2ccccc2)N(Cc2ccncc2)CCCN(C(=O)CCc2ccccc2)CCN1` (stereo not drawn) gave 3T3 cytotox inactive, HEK293 tox inconclusive, FLuc inh-1 inactive and NPR1 antag inactive.
O=C(NCC1CC1)c1nc2c(o1)CCN(Cc1ccc3[nH]ccc3c1)CC2 was read as 3T3 cytotox inconclusive, HEK293 tox inconclusive, FLuc inh-1 inactive and NPR1 antag inactive.
Cc1oc(-c2cccc(C(F)(F)F)c2)nc1CN1CCCC(CO)C1 (stereo not drawn) was read as 3T3 cytotox inactive, HEK293 tox inconclusive, FLuc inh-1 inactive and NPR1 antag inactive.
For COc1cccc(-c2cc3c(=O)n(CCNC(=O)c4ccccc4Cl)ccn3n2)c1 the results were 3T3 cytotox inactive, HEK293 tox inconclusive, FLuc inh-1 12.6µM, NPR1 antag inactive, FLuc SDR -ATP inactive, FLuc SDR ATP inactive and FLuc inh-2 inconclusive.
`COc1cccc(CN2CCNc3cc(Nc4ccccc4)ncc3C2)c1` gave 3T3 cytotox 40µM, HEK293 tox 40µM, FLuc inh-1 5.6µM, NPR1 antag inactive, FLuc SDR -ATP inactive, FLuc SDR ATP inactive and FLuc inh-2 inconclusive.
For O=C(Nc1cc(F)cc(F)c1)Nc1cccc(-c2ccc(N3CCOCC3)nn2)c1 the results were 3T3 cytotox inconclusive, HEK293 tox 32µM, FLuc inh-1 1.3µM, NPR1 antag 10µM, FLuc SDR -ATP inconclusive, FLuc SDR ATP inconclusive and FLuc inh-2 3.1µM.
Screening COc1ccccc1NC(=O)Cn1c(=O)n(-c2ccc(F)cc2)c(=O)c2c1cc(C)n2C returned 3T3 cytotox 31.6µM, HEK293 tox 44.7µM, FLuc inh-1 inactive and NPR1 antag inactive.
`O=C1CC2(CCN(Cc3ccccc3)CC2)Oc2ccccc21` gave 3T3 cytotox inconclusive, HEK293 tox inconclusive, FLuc inh-1 inconclusive and NPR1 antag inactive.
Screening O=C(Nc1cc(-c2ccccn2)nn1-c1ccccc1)c1ccccc1F returned 3T3 cytotox inactive and HEK293 tox inconclusive.
COc1ccccc1CN1CC[C@@H]2OCC(=O)N(C(C)C)[C@H]2CC1 was read as 3T3 cytotox inconclusive, HEK293 tox inconclusive, FLuc inh-1 inactive and NPR1 antag inactive.
Cc1noc(C)c1-c1nccc2c(=O)cc(N(C)c3ccccc3)oc12 was read as 3T3 cytotox inconclusive, HEK293 tox inactive, FLuc inh-1 inactive and NPR1 antag inactive.
Cc1ccc(C2Cn3nnc(C(=O)N4CCC(C(=O)NCc5ccccn5)CC4)c3CO2)cc1 (stereo not drawn) was read as 3T3 cytotox inactive, HEK293 tox inactive, FLuc inh-1 11.2µM, NPR1 antag inactive, FLuc SDR -ATP inactive, FLuc SDR ATP inconclusive and FLuc inh-2 inconclusive.
COc1ccc(C2Cn3cnc(C(=O)N4CCC(C(=O)Nc5ccc(C)c(F)c5)CC4)c3CO2)cc1 (stereo not drawn) was read as 3T3 cytotox inactive, HEK293 tox inactive, FLuc inh-1 inconclusive and NPR1 antag inactive.
Cc1ccc(C2Cn3nnc(C(=O)N4CCC(C(=O)Nc5ccc(F)cc5)CC4)c3CO2)cc1 (stereo not drawn) was read as 3T3 cytotox inactive, HEK293 tox inactive, FLuc inh-1 11.2µM, NPR1 antag inactive, FLuc SDR -ATP inactive, FLuc SDR ATP inconclusive and FLuc inh-2 inconclusive.
O=c1c2nc(N3CCC(c4ccccc4)CC3)ccc2ncn1C1CC1 was read as 3T3 cytotox inconclusive, HEK293 tox 89µM, FLuc inh-1 1.4µM, NPR1 antag inconclusive, FLuc SDR -ATP 20µM, FLuc SDR ATP inconclusive and FLuc inh-2 3.6µM.
Screening COc1ccc(CCNC(=O)c2ccc3c(c2)N(C)C2CCCN2C3=O)cc1OC (stereo not drawn) returned 3T3 cytotox inactive, HEK293 tox inactive, FLuc inh-1 inactive and NPR1 antag inactive.
